Tests used:
Experiment in all cases: PBM binding z-score (relative to random genomic background probes); higher = stronger binding; sequences stand for … in GC…GCGATTGACAGCGTAGAATGAAGG
[1] = tested on: RARb homodimer (NR concentration 270 nM)
Summary of the method: (§1)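 Probes were double-stranded and carried 34-nt variable regions with direct-repeat seeds, single-nucleotide variants, half-site ablations and random human genomic background sequences, printed on custom Agilent 4×180K protein-binding microarrays. Arrays were incubated 1 h with ligand-free nuclear receptor dimers in PBS pH 7.4, 2% milk, 0.02% Triton X-100, 1 mM DTT, 0.2 mg/mL BSA and 0.4 mg/ml salmon testes DNA. Antibodies against each partner (one per run) detected binding, and scanned fluorescence was regression-normalized. Binding z-scores use the random background probes as reference.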

[2] = tested on: RARg:RXRa (NR concentration 270 nM, RXRa partner concentration 90 nM)
Summary of the method: as §1

[3] = tested on: RARg homodimer (NR concentration 270 nM)
Summary of the method: as §1

[4] = tested on: RXRa DBDmut IVT, anti-RXR (DBD mutation: RXRa K156A/R161A, NR concentration 90 nM)
Summary of the method: as §1

[5] = tested on: RXRa homodimer (NR concentration 180 nM)
Summary of the method: as §1

[6] = tested on: THRa:RXRa (NR concentration 90 nM, RXRa partner concentration 90 nM)
Summary of the method: as §1

[7] = tested on: THRa homodimer (NR concentration 90 nM)
Summary of the method: as §1

[8] = tested on: VDR homodimer (NR concentration 270 nM)
Summary of the method: as §1

Sequence	PBM binding z-score [1]	PBM binding z-score [2]	PBM binding z-score [3]	PBM binding z-score [4]	PBM binding z-score [5]	PBM binding z-score [6]	PBM binding z-score [7]	PBM binding z-score [8]
TCTCCGAGGACACGAAGGTCAGAGCTTTCCAGAG	3.51	3.46	4.49	0.665	2.02	3.74	2.44	1.76
TCTATTAGTTGATTAGGGGAACCGAAACAGCGGA	0.155	0.431	0.32	1.67	0.729	0.257	0.319	0.458
TCTAGCAGGCCAAAGGGTCACTCAAGAGGTACGG	4.55	4.65	4.35	0.568	4.24	2.51	-0.172	1.2
AGAATGAGGTTACTAAGATCAGGGAATTGCGGTC	1.12	1.25	1.15	1.43	1.98	2.28	0.919	0.836
TCTGCTAGGTCAACGGTGGTCAGCTAATCTGCTA	3.48	4.11	4.99	1.01	2.54	3.46	0.796	-0.606
TTACCAAGGTGGGCTGAGGTCGTTGATCCAACTC	1.04	0.249	-0.257	0.273	0.833	3.77	1.5	2.06
TGATATAGGTAATACAGGTGAAAGTCGGCATCTA	0.513	0.793	0.583	-0.27	1.12	0.952	0.267	0.316
CAAACTAGGTCCAGAGGTCAAAGTCCGCTTCCCG	4.66	5.31	4.62	2.53	6.34	3.75	1.72	4.18
TCTTGTACATCAGCAGGTTAAGAAAGCTGGCCAA	0.266	0.217	-0.00852	0.924	0.606	0.455	-0.157	0.111
AGTCAAAGTTCCCTAGGTAACGTAAGATTCAGCT	0.045	0.0675	0.31	0.164	-0.00363	0.427	-0.151	-0.324
TCTATTAGTTGATTAGGGCAAACGAAACAGCGGA	0.43	0.388	0.663	0.888	0.631	0.515	0.119	0.435
CGAACGAGGGCATGAGTTGTTAGCAAATGCCGAT	0.54	0.951	1.44	2.23	0.556	1.08	-0.284	1.12
CCTTACGGGTCACTGACAGGCTATAGCATTTGGA	2.85	5.13	4.79	1.86	5.2	2.41	-0.00278	0.687
AGAATGAGGTTACCAAAGATCTGGGAAACGCTTG	0.57	1.94	1.49	0.786	2.42	2.51	0.542	0.122

Source: the supplement of paper PMC6555819
